The results in this text go back to the supplement of paper PMC4709259.

Structures can show the parent of a compound that is named as a salt. ± gives the standard deviation.

This assay relates to Jurkat. As to the kind of experiment: cell count relative to DMSO control (fraction of control); higher = more cells (less growth inhibition). The settings on record: 48 h.
Turning to `CCCCCOC(=O)Nc1nc(=O)n([C@@H]2O[C@H](C)[C@@H](O)[C@H]2O)cc1F` [Capecitabine] (concentration: 25 µM), the cell count came to 1.01 ± 0.091.

`CO/N=C(\C(=O)N[C@@H]1C(=O)N2C(C(=O)OCOC(=O)C(C)(C)C)=C(/C=C\c3scnc3C)CS[C@H]12)c1csc(N)n1` [Cefditoren Pivoxil] (concentration: 25 µM): the cell count amounted to 0.77 ± 0.14.

As to `Cc1onc(-c2ccccc2Cl)c1C(=O)N[C@@H]1C(=O)N2[C@@H]1SC(C)(C)[C@@H]2C(=O)O` [Cloxacillin·Na] (concentration: 25 µM), the cell count is 0.703 ± 0.056.

In turn, `Cc1onc(-c2ccccc2)c1C(=O)N[C@@H]1C(=O)N2[C@@H]1SC(C)(C)[C@@H]2C(=O)O` [Oxacillin·Na] (concentration: 25 µM) had a cell count of 0.975 ± 0.1.

As for `CCOC(=O)c1ncn2c1CN(C)C(=O)c1cc(F)ccc1-2` [Flumazenil] (concentration: 25 µM), the cell count is 0.87 ± 0.025.

`CCCC(=O)Nc1ccc(OCC(O)CNC(C)C)c(C(C)=O)c1` (stereo not drawn) [Acebutolol·HCl] (concentration: 25 µM): the cell count amounted to 0.798 ± 0.17.

The molecule `Clc1ccc(C(Cn2ccnc2)OCc2csc3c(Cl)cccc23)c(Cl)c1` (stereo not drawn) [Sertaconazole] (concentration: 25 µM) showed a cell count of 0.801 ± 0.11.

Consider `C[C@@H]1C[C@H]2[C@@H]3CCC4=CC(=O)C=C[C@]4(C)[C@@]3(F)[C@@H](O)C[C@]2(C)[C@H]1C(=O)CO` [Desoximetasone] (concentration: 25 µM), for which the cell count was found to be 0.764 ± 0.02.

`COc1ccc(-c2ccc3cc(C(=O)O)ccc3c2)cc1C12CC3CC(CC(C3)C1)C2` [Adapalene] (concentration: 2.5 µM) had a cell count of 0.269 ± 0.081.

In turn, `CCCCNc1cc(C(=O)O)cc(S(N)(=O)=O)c1Oc1ccccc1` [Bumetanide] (concentration: 25 µM) had a cell count of 0.863 ± 0.022.

Molecule `COc1cccc2c1C(=O)c1c(O)c3c(c(O)c1C2=O)C[C@@](O)(C(C)=O)C[C@@H]3O[C@H]1C[C@H](N)[C@H](O)[C@H](C)O1` [Daunorubicin·HCl] (concentration: 25 nM) had a cell count of 0.711 ± 0.11.

On to `N[C@@H](Cc1cc(I)c(Oc2cc(I)c(O)c(I)c2)c(I)c1)C(=O)O` [Levothyroxine·Na] (concentration: 25 µM), for which the cell count is 0.808 ± 0.087.

The molecule `COc1ccc(O)cc1` [Mequinol] (concentration: 25 µM) returned a cell count of 0.863 ± 0.063.

For `O=C1c2cccc3c2[C@H](CCC3)CN1[C@@H]1CN2CCC1CC2` [Palonosetron·HCl] (concentration: 25 µM), the cell count was determined as 0.721 ± 0.022.

Molecule `CC(=O)NCCCS(=O)(=O)O` [Acamprosate] (concentration: 25 µM) yielded a cell count of 0.933 ± 0.097.

`COc1cc(C(C)=O)ccc1OCCCN1CCC(c2noc3cc(F)ccc23)CC1` [Iloperidone] (concentration: 25 µM) yielded a cell count of 0.734 ± 0.088.

As for `CCOc1nc2cccc(C(=O)O)c2n1Cc1ccc(-c2ccccc2-c2nnn[nH]2)cc1` [Candesartan] (concentration: 25 µM), the cell count stood at 0.901 ± 0.11.

For `C[N+](C)(C)C[C@H](O)CC(=O)[O-]` [Levocarnitine] (concentration: 25 µM), the cell count is 1.01 ± 0.099.

`OCCN1CCN(CCCN2c3ccccc3Sc3ccc(C(F)(F)F)cc32)CC1` [Fluphenazine·HCl] (concentration: 2.5 µM) showed a cell count of 0.701 ± 0.079.

The molecule `Cn1cnc([N+](=O)[O-])c1Sc1ncnc2[nH]cnc12` [Azathioprine] (concentration: 25 µM) yielded a cell count of 0.782 ± 0.088.

Regarding `CN(C)c1cc(NC(=O)CNC(C)(C)C)c(O)c2c1C[C@H]1C[C@H]3[C@H](N(C)C)C(=O)C(C(N)=O)=C(O)[C@@]3(O)C(=O)C1=C2O` [Tigecycline] (concentration: 25 µM), the cell count worked out at 0.784 ± 0.06.

As to `CC(N)C12CC3CC(CC(C3)C1)C2` (stereo not drawn) [Rimantadine·HCl] (concentration: 25 µM), the cell count is 0.697 ± 0.067.

As to `CN(C)CCOC(=O)C(c1ccccc1)C1(O)CCCC1` (stereo not drawn) [Cyclopentolate] (concentration: 25 µM), the cell count turned out to be 0.596 ± 0.08.
